Source: PubChem BioAssay (EPA / NIEHS)
Inconclusive results are not listed. The source made the active and inactive calls. How the source made its calls, unless noted: active means hit-call score of the fitted dose curve at least 0.9, where 1 is the maximum; inactive means score below 0.9.

How the values were obtained:
[1] = read-out: E-selectin (Homo sapiens) (UniProt P16581); assay: BSK_3C_Eselectin: BioMAP Diversity Plus: 3C Assay for Eselectin Biomarker Activity (AID 2283015); conditions: primary human endothelial cells (HUVEC); actives raise or lower the signal
In short: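 Primary human umbilical vein endothelial cells (3C system) were dosed with chemical and cell-surface E-selectin measured by ELISA 24 h later. Bidirectional curve fitting used DMSO as negative control and baseline.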

[2] = read-out: Monocyte Chemoattractant Protein-1 (MCP1), CCL2 (gene 6347); assay: BSK_3C_MCP1: BioMAP Diversity Plus: 3C Assay for Monocyte Chemoattractant Protein-1 (MCP1) Biomarker Activity (AID 2283017); conditions: primary human endothelial cells (HUVEC); actives raise or lower the signal
In short: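 Primary human umbilical vein endothelial cells (3C system) were exposed to test chemical for 24 h, after which MCP-1 was quantified by ELISA. Activity was fitted bidirectionally against DMSO as negative control and baseline.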

[3] = read-out: Monocyte Chemoattractant Protein-1 (MCP1), CCL2 (gene 6347); assay: BSK_4H_MCP1: BioMAP Diversity Plus: 4H Assay for Monocyte Chemoattractant Protein-1 (MCP1) Biomarker Activity (AID 2283018); conditions: primary human endothelial cells (HUVEC); actives raise or lower the signal
In short: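 HUVEC primary cells, 24 h post-dose, MCP-1 by ELISA. Gain or loss of signal fitted bidirectionally vs DMSO baseline. Cytotoxicity: SRB stain (0.1% after 10% TCA fixation), read 560 nm, parallel cultures.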

[4] = read-out: Human Leukocyte Antigen - DR isotype (HLADR), HLA-DRA (gene 3122); assay: BSK_3C_HLADR: BioMAP Diversity Plus: 3C Assay for Human Leukocyte Antigen - DR isotype (HLADR) Biomarker Activity (AID 2283019); conditions: primary human endothelial cells (HUVEC); actives raise or lower the signal
In short: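 Primary human umbilical vein endothelial cells (3C system) were dosed with compound and cell-surface HLA-DR was quantified by ELISA at 24 h. Activity was fitted bidirectionally against DMSO as negative control and baseline.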

[5] = read-out: Interleukin-8 (IL8), CXCL8 (gene 3576); assay: BSK_3C_IL8: BioMAP Diversity Plus: 3C Assay for Interleukin-8 (IL8) Biomarker Activity (AID 2283020); conditions: primary human endothelial cells (HUVEC); actives raise or lower the signal
In short: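 HUVEC, 3C stimulation; 24 h compound exposure; IL-8 read by ELISA; gain or loss of signal fitted relative to DMSO control.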

[6] = read-out: Monokine induced gamma interferon (MIG), CXCL9 (gene 4283); assay: BSK_3C_MIG: BioMAP Diversity Plus: 3C Assay for Monokine induced gamma interferon (MIG) Biomarker Activity (AID 2283021); conditions: primary human endothelial cells (HUVEC); actives raise or lower the signal
In short: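 HUVEC, 3C system; 24 h chemical exposure; MIG by ELISA; bidirectional fit vs DMSO baseline.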

[7] = read-out: Interleukin-1 alpha (IL1a), IL1A (gene 3552); assay: BSK_BE3C_IL1a: BioMAP Diversity Plus: BE3C Assay for Interleukin-1 alpha (IL1a) Biomarker Activity (AID 2283016); conditions: primary human bronchial epithelial cells; actives raise or lower the signal
In short: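 ELISA read-out of IL-1a from human lung bronchial epithelial primary cells, 24 h post-dose. Gain or loss of signal fitted relative to DMSO negative control.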

[8] = molecular target: human Retinoid X Receptor beta (RXRb), RXRB (gene 6257) (UniProt P28702); assay: ATG_RXRb_TRANS: Attagene TRANS-FACTORIAL HepG2 Assay for human Retinoid X Receptor beta (RXRb) (AID 2283013; active means hit-call score of the fitted dose curve at least 0.9, where 1 is the maximum)
Sequence of human Retinoid X Receptor beta (RXRb), RXRB (gene 6257) (P28702 whole entry, looked up, the tested form may be a part): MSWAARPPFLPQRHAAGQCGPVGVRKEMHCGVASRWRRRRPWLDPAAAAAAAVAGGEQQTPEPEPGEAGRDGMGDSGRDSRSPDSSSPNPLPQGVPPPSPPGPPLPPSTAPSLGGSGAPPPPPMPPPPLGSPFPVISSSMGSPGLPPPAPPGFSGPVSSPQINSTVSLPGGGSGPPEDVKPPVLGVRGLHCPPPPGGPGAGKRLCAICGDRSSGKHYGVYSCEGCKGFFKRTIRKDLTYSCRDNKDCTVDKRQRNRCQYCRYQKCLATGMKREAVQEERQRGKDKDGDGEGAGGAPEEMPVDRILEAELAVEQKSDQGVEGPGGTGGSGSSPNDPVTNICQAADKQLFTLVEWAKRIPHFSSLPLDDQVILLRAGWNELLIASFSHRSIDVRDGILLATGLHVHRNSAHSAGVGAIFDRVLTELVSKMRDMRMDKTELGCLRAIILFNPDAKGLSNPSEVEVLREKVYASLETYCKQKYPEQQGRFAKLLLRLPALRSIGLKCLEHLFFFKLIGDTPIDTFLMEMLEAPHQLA
In short: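 Read-out: reporter mRNA induction via RT-PCR plus capillary electrophoresis fluorescence, analysed as signal increase relative to DMSO. Cells were human HepG2, transiently transfected with GAL4-UAS reporter constructs and chimeric receptor-Gal4 fusions, dosed for 24 h.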

[9] = molecular target: human Vitamin D Receptor (VDR), VDR (gene 7421) (UniProt P11473); assay: ATG_VDR_TRANS: Attagene TRANS-FACTORIAL HepG2 Assay for human Vitamin D Receptor (VDR) (AID 2283022; active means hit-call score of the fitted dose curve at least 0.9, where 1 is the maximum)
Sequence of human Vitamin D Receptor (VDR), VDR (gene 7421) (P11473 whole entry, looked up, the tested form may be a part): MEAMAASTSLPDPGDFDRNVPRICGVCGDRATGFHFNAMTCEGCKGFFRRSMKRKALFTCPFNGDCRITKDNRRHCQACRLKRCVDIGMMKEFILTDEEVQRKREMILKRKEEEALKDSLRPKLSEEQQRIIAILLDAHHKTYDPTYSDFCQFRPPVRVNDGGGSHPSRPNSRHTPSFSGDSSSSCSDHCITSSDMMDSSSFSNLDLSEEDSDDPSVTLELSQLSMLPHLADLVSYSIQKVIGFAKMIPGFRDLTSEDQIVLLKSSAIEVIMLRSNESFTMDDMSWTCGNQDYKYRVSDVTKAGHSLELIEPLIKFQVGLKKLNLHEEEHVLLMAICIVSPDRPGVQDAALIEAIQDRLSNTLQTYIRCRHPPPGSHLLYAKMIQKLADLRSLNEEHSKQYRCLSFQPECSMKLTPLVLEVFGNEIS
In short: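 HepG2 cells were transiently transfected with multiple GAL4-UAS reporter units, so signal reflects exogenous chimeric receptor-Gal4 activity. After 24 h compound exposure, reporter mRNA was measured by RT-PCR, fluorescent labelling and capillary electrophoresis, fitted for gain of signal versus DMSO.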

Measured: AC50

Sequence of E-selectin (Homo sapiens) (P16581 whole entry, looked up): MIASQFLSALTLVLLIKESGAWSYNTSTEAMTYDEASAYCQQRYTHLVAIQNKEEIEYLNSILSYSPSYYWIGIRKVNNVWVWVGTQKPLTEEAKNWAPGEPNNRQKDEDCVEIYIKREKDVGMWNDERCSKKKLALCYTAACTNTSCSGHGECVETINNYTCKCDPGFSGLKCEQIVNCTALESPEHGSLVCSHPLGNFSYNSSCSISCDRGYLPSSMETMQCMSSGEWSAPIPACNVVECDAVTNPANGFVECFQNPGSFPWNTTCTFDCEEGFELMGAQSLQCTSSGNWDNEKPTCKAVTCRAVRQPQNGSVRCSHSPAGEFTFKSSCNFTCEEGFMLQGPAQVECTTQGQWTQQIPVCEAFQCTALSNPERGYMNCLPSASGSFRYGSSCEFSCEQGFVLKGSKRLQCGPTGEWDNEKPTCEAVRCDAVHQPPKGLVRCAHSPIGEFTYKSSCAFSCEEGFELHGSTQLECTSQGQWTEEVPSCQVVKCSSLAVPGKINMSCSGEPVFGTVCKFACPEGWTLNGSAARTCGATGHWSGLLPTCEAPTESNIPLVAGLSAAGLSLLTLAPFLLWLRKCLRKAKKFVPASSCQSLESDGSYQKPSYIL

OCC(O)CO
not listed: [7] | [8] | [9]
inactive: all other assays above

CC(C)c1cccc(C(C)C)c1NC(=O)NS(=O)(=O)c1cc(C(C)(C)O)co1
not listed: [8] | [9]
inactive: all other assays above

Cc1cn([C@H]2C=C[C@@H](CO)O2)c(=O)[nH]c1=O
not listed: [8] | [9]
inactive: all other assays above

Cc1ccc(-c2cc(C(F)(F)F)nn2-c2ccc(S(N)(=O)=O)cc2)cc1
active: [1] 30 µM | [2] 37.8 µM | [3] 27.8 µM | [4] 31 µM | [5] 32.7 µM

COC(=O)CCC(=O)OC
not listed: [8] | [9]
inactive: all other assays above

CCCCCCC(CCCCCCCCCCC(=O)OCC(COC(C)=O)OC(C)=O)OC(C)=O (centres undefined)
inactive: [1] | [2] | [4] | [5] | [6]
active: [8] 50 µM

O=C(O)CC(O)(CC(=O)O)C(=O)O
not listed: [8] | [9]
inactive: all other assays above

CO[C@@H]1COCC[C@@H]1N[C@@H]1CC[C@@](C(=O)N2CCc3ncc(C(F)(F)F)cc3C2)(C(C)C)C1
inactive: [1] | [2] | [4] | [5] | [6]

OCC(CO)n1cnc(-c2ccc(F)cc2)c1-c1ccnc(Oc2ccccc2)n1
inactive: [1] | [3] | [6]
active: [2] 1.08 µM | [4] 0.254 µM | [5] 0.852 µM

CC(=O)S[C@H](C(=O)N[C@H]1Cc2ccccc2[C@H]2CCC[C@@H](C(=O)O)N2C1=O)C(C)C
not listed: [7] | [8] | [9]
inactive: all other assays above

Oc1ccc(O)cc1
active: [1] 13.8 µM | [4] 23.5 µM
inactive: [7] | [2] | [5] | [6]

O=C(N[C@@H](c1ccccc1)[C@@H]1CCCCN1)c1cccc(C(F)(F)F)c1Cl
inactive: [1] | [6] | [9]
active: [2] 20 µM | [4] 29.2 µM | [5] 12.7 µM

O=C(Oc1ccccc1)c1cccc(C(=O)Oc2ccccc2)c1
not listed: [3] | [8] | [9]
inactive: all other assays above

CC(C)(C)c1ccccc1
not listed: [7] | [8]
inactive: all other assays above

CCCCCCCCCCCCCCCCO
inactive: [1] | [2] | [4] | [5] | [6]

CCCCC(CC)COP(=O)(OCC(CC)CCCC)OCC(CC)CCCC (centres undefined)
active: [2] 18.2 µM | [3] 20 µM | [4] 20 µM | [5] 14 µM
inactive: [1] | [6]

CN(C)CCCN(C)CCCN(C)C
inactive: [1] | [2] | [4] | [5] | [6]
active: [8] 23.8 µM

Cc1cc(Cc2ccc(N)c(C)c2)ccc1N
not listed: [3] | [7] | [9]
inactive: all other assays above

CC1(C)C(=O)NC(=O)N1CO
not listed: [3] | [7] | [9]
inactive: all other assays above

O=C1c2c(O)cccc2Cc2cccc(O)c21
not listed: [3] | [7] | [9]
inactive: all other assays above

CC(COCC(C)OC(=O)c1ccccc1)OC(=O)c1ccccc1 (centres undefined)
inactive: [1] | [2] | [4] | [5] | [6]

C/C=C/c1ccc(OC)cc1
not listed: [7] | [9]
inactive: all other assays above
